Only some compounds are listed: those with a hit (about 3.5% of all), similar ones and a draw of the others.
BoNT-F LC inh: blocks Botulinum neurotoxin F light chain protease; actives 0.22% (n = 360,000); Multiplex microsphere protease cleavage assay, flow cytometry; inhibition, % at 10 µM; in the data active means inhibition above about 35%, passing the limit was not always enough; inconclusive means no clear call, values can overlap the other calls
Autofluor counter: flagged as autofluorescent in microsphere protease counterscreen; compound autofluorescence counterscreen, microsphere flow cytometry; stronger effect = higher value; fluorescence intensity (no concentration beside the values); actives 3.1% (n = 360,000); in the data active means fluorescence intensity above about 16000; inconclusive means no clear call, values can overlap the other calls
BJeLR viability: BJeLR cell viability loss | BJeLR (HRASV12) viability, CellTiter-Glo ATP luminescence, 48 h | inhibition, % (test concentration not listed) | actives 0.17% (n = 300,000) | AID 1554; in the data active means inhibition above about 50%; inconclusive means no clear call, values can overlap the other calls
Anthrax LF prot: blocks Bacillus anthracis lethal factor protease; P15917; AID 588501; actives 0.12% (n = 360,000); inhibition, % at 10 µM; multiplex microsphere protease cleavage assay, LF
Target sequence (P15917 whole entry, looked up): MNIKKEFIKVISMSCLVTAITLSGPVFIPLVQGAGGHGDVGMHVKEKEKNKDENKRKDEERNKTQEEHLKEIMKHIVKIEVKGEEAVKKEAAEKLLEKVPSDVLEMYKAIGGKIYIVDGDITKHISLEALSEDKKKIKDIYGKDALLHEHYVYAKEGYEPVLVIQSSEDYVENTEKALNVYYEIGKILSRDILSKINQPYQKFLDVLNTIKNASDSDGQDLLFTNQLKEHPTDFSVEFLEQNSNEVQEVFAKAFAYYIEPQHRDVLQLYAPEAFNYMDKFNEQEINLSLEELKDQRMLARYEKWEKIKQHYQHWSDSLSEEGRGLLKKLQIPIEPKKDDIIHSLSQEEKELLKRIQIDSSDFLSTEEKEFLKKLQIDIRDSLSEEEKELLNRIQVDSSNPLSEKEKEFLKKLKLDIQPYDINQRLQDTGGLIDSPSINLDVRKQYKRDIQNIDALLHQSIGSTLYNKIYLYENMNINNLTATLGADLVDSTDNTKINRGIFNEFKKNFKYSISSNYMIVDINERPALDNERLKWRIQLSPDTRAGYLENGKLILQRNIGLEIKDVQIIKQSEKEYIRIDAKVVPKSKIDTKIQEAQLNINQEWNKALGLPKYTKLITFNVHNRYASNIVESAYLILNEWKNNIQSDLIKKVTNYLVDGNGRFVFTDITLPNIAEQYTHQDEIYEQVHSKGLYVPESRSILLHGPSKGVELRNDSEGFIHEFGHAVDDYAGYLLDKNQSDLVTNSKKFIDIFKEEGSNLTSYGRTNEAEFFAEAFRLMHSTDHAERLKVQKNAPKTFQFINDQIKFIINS
BoNT A protease: blocks Botulinum neurotoxin A light chain protease | multiplex microsphere protease substrate cleavage, flow cytometry | inhibition, % at 10 µM | actives 0.17% (n = 360,000) | AID 588499
Hits are given with their value. Unless noted, no stated cut-off is given here; in the data, active means inhibition above about 30%; inconclusive means no clear call, values can overlap the other calls; inactive means below that.

`c1ccc(Cn2nnc3c(N4CCCC4)ncnc32)cc1` gave BoNT-F LC inh inactive, Autofluor counter 16477, BJeLR viability inactive, Anthrax LF prot inactive and BoNT A protease inactive.
`Cc1ccccc1-c1noc(CCC(=O)NCC2CCCO2)n1` (stereo unspecified) gave BoNT-F LC inh inactive, Autofluor counter 22713, BJeLR viability inactive, Anthrax LF prot inactive and BoNT A protease inactive.
`Cc1ccc2c(c1)N(C(C)C(=O)NCCc1ccccc1)C(=O)CO2` (stereo unspecified) gave BoNT-F LC inh inactive, Autofluor counter 20536, BJeLR viability inactive, Anthrax LF prot inactive and BoNT A protease inconclusive.
Screening CCCOc1ccc(OCC(=O)c2[nH]c(C)c(C(C)=O)c2C)cc1 returned BoNT-F LC inh inactive, Autofluor counter inactive, BJeLR viability inactive, Anthrax LF prot inactive and BoNT A protease inactive.
For Cc1cccc(-c2nnc3sc(-c4ccccc4)nn23)c1 the results were BoNT-F LC inh inactive, Autofluor counter inactive, BJeLR viability inactive, Anthrax LF prot inactive and BoNT A protease inactive.
For CC[C@H]1O[C@H](C)CC2=C1C(=O)OC(C)(C)O2 the results were BoNT-F LC inh inactive, Autofluor counter inactive, Anthrax LF prot inactive and BoNT A protease inactive.
`Nc1cc2c(cc1C(=O)c1ccc(Cl)cc1)OCCO2` gave BoNT-F LC inh inactive, Autofluor counter 22401, BJeLR viability inactive, Anthrax LF prot inactive and BoNT A protease inconclusive.
`O=C(NCCc1ccc(Cl)cc1)C1CCC(=O)N1Cc1ccccc1Cl` (stereo unspecified) gave BoNT-F LC inh inactive, Autofluor counter 22400, BJeLR viability inactive, Anthrax LF prot inactive and BoNT A protease inactive.
`COc1ccc(CCNC(=O)c2cc3ccc(Cl)cc3nc2N)cc1` gave BoNT-F LC inh inactive, Autofluor counter inactive, Anthrax LF prot inactive and BoNT A protease inactive.
For CCOC(=O)c1c(C)[nH]c(C(=O)NCc2ccccn2)c1C the results were BoNT-F LC inh inactive, Autofluor counter inconclusive, BJeLR viability inactive, Anthrax LF prot inactive and BoNT A protease inactive.
COc1ccc(CC(N)c2csc(NC(=O)Nc3ccccc3-c3ccccc3)n2)cc1 (stereo unspecified) was read as BoNT-F LC inh inactive, Autofluor counter inactive, Anthrax LF prot inactive and BoNT A protease inactive.
Cc1cccc(C)c1NC(=S)NC(=O)c1cccc(Cl)c1 was read as BoNT-F LC inh inactive, Autofluor counter inactive, Anthrax LF prot inactive and BoNT A protease inactive.
O=c1c2ccccc2[nH]c(=S)n1-c1cccc(C(F)(F)F)c1 was read as BoNT-F LC inh inactive, Autofluor counter inactive, Anthrax LF prot inactive and BoNT A protease inactive.
For Cc1cc(C)n(C(=O)CSc2nc3ccccc3o2)n1 the results were BoNT-F LC inh inactive, Autofluor counter 20678, BJeLR viability inactive, Anthrax LF prot inactive and BoNT A protease inactive.
`N#CC1=C(N)SC(N)=C(C#N)C1C1C=CCCC1` (stereo unspecified) gave BoNT-F LC inh inactive, Autofluor counter 19353, BJeLR viability inactive, Anthrax LF prot inactive and BoNT A protease inactive.
Screening Oc1ccc(-c2cnc3c(Nc4cccc(OC(F)(F)C(F)F)c4)nccn23)cc1 returned BoNT-F LC inh inactive, Autofluor counter inactive, Anthrax LF prot inactive and BoNT A protease inactive.
Cc1ccc(C(=O)CSc2nsc(C)c2C#N)cc1 was read as BoNT-F LC inh inactive, Autofluor counter inactive, BJeLR viability inactive, Anthrax LF prot inactive and BoNT A protease inactive.
COc1ccc(Cc2nnc(SCC(=O)NCCc3ccccc3)o2)cc1 was read as BoNT-F LC inh inactive, Autofluor counter 21339, BJeLR viability inactive, Anthrax LF prot inactive and BoNT A protease inconclusive.
`Cc1ccnc(N2C(=O)OC(C)(C)C2(C)O)c1` (stereo unspecified) gave BoNT-F LC inh inactive, Autofluor counter 16787, BJeLR viability inactive, Anthrax LF prot inactive and BoNT A protease inactive.
Screening O=C(N/N=C1\C(=O)c2cccc3cccc1c23)c1ccc(O)cc1 returned BoNT-F LC inh inactive, Autofluor counter inactive, BJeLR viability inactive, Anthrax LF prot inactive and BoNT A protease inactive.
`COc1cc(OC)c(C2=NOC(C(=O)NCCc3ccccc3)C2)cc1Cl` (stereo unspecified) gave BoNT-F LC inh inactive, Autofluor counter 23621, BJeLR viability inactive, Anthrax LF prot inactive and BoNT A protease inactive.
Screening Cc1ccc(S(=O)(=O)Nc2cc(C(=O)O)ccc2N2CCCCC2)cc1 returned BoNT-F LC inh inactive, Autofluor counter 23478, BJeLR viability inactive, Anthrax LF prot inactive and BoNT A protease inactive.
CCN(CC)S(=O)(=O)c1ccc2nc(SC)sc2c1 was read as BoNT-F LC inh inactive, Autofluor counter 18930, BJeLR viability inactive, Anthrax LF prot inactive and BoNT A protease inactive.
For Cc1cccc(NC(=O)C(C)Sc2nc3ccccc3c(=O)n2CCCN2CCOCC2)c1 (stereo unspecified) the results were BoNT-F LC inh inactive, Autofluor counter 18006, Anthrax LF prot inactive and BoNT A protease inactive.
For CC(=O)c1c(C)[nH]c(C(=O)CSc2nnc(-c3ccc(Cl)cc3)n2CC2CCCO2)c1C (stereo unspecified) the results were BoNT-F LC inh inactive, Autofluor counter inactive, BJeLR viability inactive, Anthrax LF prot inactive and BoNT A protease inactive.
`CCOC(=O)c1[nH]c(C)c(C(=O)OCCN2C(=O)c3ccccc3C2=O)c1C` gave BoNT-F LC inh inactive, Autofluor counter 20341, BJeLR viability inactive, Anthrax LF prot inactive and BoNT A protease inactive.
Cc1nc2c(C(=O)N3CCCC3)cnn2c(C)c1Cc1c(F)cccc1Cl was read as BoNT-F LC inh inactive, Autofluor counter 23177, BJeLR viability inactive, Anthrax LF prot inactive and BoNT A protease inactive.
For C[C@H]1CN([C@@H](C)CO)C(=O)c2cc(Br)cnc2O[C@H]1CN(C)C(=O)C1CC1 the results were BoNT-F LC inh inactive, Autofluor counter inactive, Anthrax LF prot inactive and BoNT A protease inactive.
For Cc1ccc(S(=O)(=O)/N=C(\N)Nc2nc(C)c3cc(C)ccc3n2)cc1 the results were BoNT-F LC inh inactive, Autofluor counter 21184, BJeLR viability inactive, Anthrax LF prot inactive and BoNT A protease inactive.
Screening CCN(CC)S(=O)(=O)c1cccc(C(=O)NCC2CCCCC2)c1 returned BoNT-F LC inh inactive, Autofluor counter inactive, BJeLR viability inactive, Anthrax LF prot inactive and BoNT A protease inactive.
CC(C)Nc1ncnc2c1ncn2[C@H]1CN(C2CCCC2)C[C@@H](CO)O1 was read as BoNT-F LC inh inactive, Autofluor counter inactive, Anthrax LF prot inactive and BoNT A protease inactive.
For CCOC(=O)N1CCN(S(=O)(=O)c2ccc(OC)c(Cl)c2)CC1 the results were BoNT-F LC inh inactive, Autofluor counter inactive, BJeLR viability inactive, Anthrax LF prot inactive and BoNT A protease inactive.
For CCOc1ccc(S(=O)(=O)Nc2ccccc2SC)cc1 the results were BoNT-F LC inh inactive, Autofluor counter 24042, Anthrax LF prot inactive and BoNT A protease inactive.
Screening CCN(C[C@H]1N[C@@](CC)(C(=O)OC)[C@H]2C(=O)N(Cc3ccccc3)C(=O)[C@@H]12)C(=O)COc1ccccc1 returned BoNT-F LC inh inactive, Autofluor counter inactive, Anthrax LF prot inactive and BoNT A protease inactive.

Screening data as filed in PubChem BioAssay.
